Hits are enriched below; roughly 19% of the tested compounds scored in any of these assays.
HT1080-NT tox: kills 2HG-producing HT-1080-NT fibrosarcoma cells | HT-1080-NT fibrosarcoma viability, CellTiter-Glo ATP luminescence, 48 h | Potency, µM (highest dose often 46.1 µM), inactives show at the highest dose activity, negative = less viability, actives largely listed as cytotoxic | 360,000 compounds, 1.6% hits | AID 686970;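 further: NT is the 2HG producing partner of a matched IDH1 knockdown line; potency means the concentration at half of the fitted maximal effect; 0% = DMSO-treated cells and -100% = media-only wells without cells; nearly all actives have a fitted effect of over 55% in size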
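750 cells/well, RPMI + 5% FBS; 2 h settle, compound pin-transfer, 48 h at 37 degrees C. CellTiter-Glo 10 min RT, luminescence. Normalized to DMSO and media-only wells.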
TDP1 cell noCPT: qHTS for Inhibitors of human tyrosyl-DNA phosphodiesterase 1 (TDP1): qHTS in cells in absence of CPT; DT40 Tdp1-/- hTDP1 cells, no CPT, ATP luminescence, 48 h; Potency, µM (highest dose often 46.2 µM), for the others: at the highest dose activity change, negative = growth inhibition, actives largely listed as inhibitors; 420,000 compounds, 15% hits; AID 686978, 2013; further: potency means the concentration at half of the fitted maximal effect; nearly all actives have a fitted effect of over 55% in size
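Stably hTDP1-transfected Tdp1-null chicken DT40 cells were treated with library compounds minus camptothecin and grown for at least 48 hr at 37 °C, after which cellular ATP was quantified by luminescence.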
DT40 TDP1 CPT: growth inhibition of DT40 Tdp1-/-;hTDP1 cells with camptothecin (screen for TDP1 inhibitors). chicken DT40 Tdp1-/-;hTDP1 cells + 20 nM CPT, ATP luminescence, 48 h. 420,000 compounds, 12% hits. Potency, µM (top dose mostly 46.2 µM), without a hit: at the highest dose activity change, negative = growth inhibition, most hits filed as inhibitors. AID 686979; further: potency means the concentration at half of the fitted maximal effect; nearly all actives have a fitted effect of over 55% in size
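Cell growth measured by CellTiter-Glo luminescence after a minimum 48 h, 37 C compound exposure with 20 nM CPT in Tdp1-knockout DT40 cells stably expressing hTDP1, seeded 400/well; qHTS titration format.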
HT1080 IDH1KD tx: HT-1080 IDH1 knockdown cell toxicity (counter line); HT-1080 IDH1 knockdown viability, ATP luminescence, 48 h; Potency, µM (series often up to 46.1 µM), for inactives: at the highest dose activity, negative = toxicity, hits mostly cytotoxic; 360,000 compounds, 2% hits;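 further: potency means the concentration at half of the fitted maximal effect; 0% = DMSO wells and -100% = cell-free medium wells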
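% activity derives from luminescence (CellTiter-Glo), normalised to DMSO and no-cell wells. HT-1080-IDH1KD cells, 750/well, had 48 h compound exposure at 37 °C.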
IL1B secr inh: blocks inflammasome-driven IL-1 beta release; THP-1 LPS/ATP IL-1B secretion, AlphaLISA, 16 h; stronger effect = lower value; activity change, % at 57.5 µM; 360,000 compounds, 4.7% hits; in the data active means activity change below about -50%; inconclusive means mostly about -30% to -49%
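THP-1 cells pretreated 1 hr with compounds (up to 57.5 uM final), then stimulated with LPS (250 ng/mL final) plus ATP (1.25 mM final); secreted IL-1B measured by AlphaLISA after 16 hr, decreased signal indicating inhibition.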
* = called active by the depositor; ? = inconclusive; . = no result shown; ! = not active in a repeat; [ ] = another dose, or the depositor's remark. Unless noted, the call rests on the fitted dose curve; in most records, active means well fitted curve in the direction sought with a large enough effect; inconclusive means small, poorly fitted or top-dose-only effect, or another doubt; inactive means no such curve, though single readings can be large; an effect the other way counts as inactive or inconclusive. Unless noted, on the % scale 0 is the no-effect control and ±100 the full control effect.

SMILES	HT1080-NT tox	TDP1 cell noCPT	DT40 TDP1 CPT	HT1080 IDH1KD tx	IL1B secr inh
CCCCCc1cc(=O)oc2c(C(CCN(CC)CC)c3ccc(N(C)C)cc3)c(OC)cc(OC)c12 (stereo not given)	18µM*	16µM*	?	-25%	0
CC1CN(CCc2ccccc2)c2nc3c(c(=O)n(C)c(=O)n3C)n2C1 (stereo not given)	1%	?	?	0%	-5
CCOC(=O)c1sc2nc(CC(=O)OC)nc(N3CCN(c4ccc(OC)cc4)CC3)c2c1C	-6%	23µM*	23µM*	?	15
CC(C)NC(=O)CN(Cc1ccc(F)cc1)C(=O)CCC(=O)Nc1ccccn1	3%	-2%	3%	0%	7
Cc1ccc(C)n1-c1ccc(C(=O)NCc2ccncc2)cc1	-6%	?	?	-2%	-16
CCOc1ccc2nc(Cl)c(/C=C/C(=O)c3ccco3)cc2c1	?	15µM*	10µM*	-7%	?
COc1ccccc1-n1nc(-c2ccccc2)c2cnc3cc(C(F)(F)F)ccc3c21	.	4%	2%	.	.
O=C(Nc1cccc(C(=O)NC2CC2)c1)c1ccccc1	11%	0%	6%	7%	-2
COC(=O)[C@@]12CCCCN1[C@H](c1ccc(-c3cccc(Cl)c3)cc1)[C@@H]1C(=O)N(C)C(=O)[C@@H]12	20%	13µM*	21µM*	20%	?
Cc1ccc(S(=O)(=O)NCc2ccc(C(=O)N3CCN(c4ccc([N+](=O)[O-])cc4)CC3)cc2)cc1	-14%	9.2µM*	16µM*	-5%	-11
CCC1CCCCN1C(=O)CSc1nnc(-c2ccc(Cl)cc2)o1 (stereo not given)	1%	16µM*	21µM*	3%	20
Cc1ccc2ccc3ccc(C)nc3c2n1	0.0058µM*	0.15µM*	0.016µM*	?	63
COc1cc(CN(C)C(C)C(=O)Nc2ccc([N+](=O)[O-])cc2Cl)ccc1OC(F)F (stereo not given)	-6%	?	?	3%	-14
O=C(COc1ccc(/C=C\[N+](=O)[O-])cc1)N1CCOCC1	1%	?	?	-1%	-12
COc1ccc(NC(=O)C2(C)CCN2Cc2ccc3ccccc3c2)cc1OC (stereo not given)	-21%	?	?	?	-18
Cc1cc(C)c(S(=O)(=O)Cc2ccccc2)c(Cl)n1	20%	-19%	-8%	22%	10
Cc1ccc(-c2nc(Nc3cccc(O)c3)c3ccccc3n2)cc1	?	23µM*	21µM*	-28%	?
O=C(CSc1nc2c([nH]c3ccccc32)c(=O)n1-c1cccc(Cl)c1)N1CCOCC1	?	15µM*!	18µM*!	?	12
O=C1N[C@@H](c2ccccc2)COC(=O)[C@@H](Cc2ccc(F)cc2)CC/C=C/C[C@@H]1CC(=O)N(CCO)Cc1ccccc1	?	18µM*	13µM*	?	?
O=C(Nc1ccc(N2CCOCC2)cc1)c1ccc(COc2ccccc2)cc1	-3%	-8%	-5%	2%	29
CN(Cc1nc(Cc2ccccc2F)no1)Cc1cccc2ncccc12	-28%	16µM*	?	-30%	-108*
Cc1ccc(-c2noc(CCC(=O)N3CCN(c4cccc(C(F)(F)F)c4)CC3)n2)cc1	-27%	?	?	-20%	-5
CC(Nc1ccc(Br)cc1)C(=O)N/N=C/c1ccccc1OCc1ccccc1 (stereo not given)	0%	?	?	-1%	?
CCOC(=O)C1CCCN(c2ncnc3c2oc2ccccc23)C1 (stereo not given)	-14%	13µM*	?	-11%	53
CC1CCCN(C(=O)Cn2ncc3c([nH]c4ccccc43)c2=O)C1 (stereo not given)	.	-19%	-2%	.	.
SMILES	HT1080-NT tox	TDP1 cell noCPT	DT40 TDP1 CPT	HT1080 IDH1KD tx	IL1B secr inh
Cc1ccc(C)c(Nc2c([N+](=O)[O-])c(=O)oc3ccccc23)c1	-24%	10µM*	23µM*	-26%	-58*
Cc1cc([N+](=O)[O-])cnc1N1CCOCC1	-1%	-5%	-6%	-2%	?
COc1ccc(-c2nc(N)nc(C(F)(F)F)c2-c2ccccc2OC)c(O)c1	4%	23µM*	?	0%	14
CCCCC[C@@H](C)N1C[C@H](COCc2ccccc2)Oc2cc(N3CCC[C@@H]3COC)ccc2S1(=O)=O	2%	15µM*	?	-4%	-2
CC[n+]1c(/C=C(\C)OC)sc2ccccc21	20%	-16%	-6%	11%	-21
CCN1CCN(Cc2ccc(C(=O)Nc3ccc(C)c(NCc4cnc(NC(=O)OC)cn4)c3)cc2C(F)(F)F)CC1	-6%	-30%	?	0%	-16
Cn1cc([N+](=O)[O-])c(C(=O)Nc2cc(Oc3cccnc3)cc([N+](=O)[O-])c2)n1	21µM*	?	-18%	18µM*	-96*
Cc1ccc(Cn2c(=N)c(C(=O)NCC3CCCO3)cc3c(=O)n4ccccc4nc32)cc1 (stereo not given)	-2%	?	?	-20%	-1
CCCNC(=O)c1ccc(N2CCC3(CC2)CC(c2cccc(Br)c2)=NO3)c([N+](=O)[O-])c1	-13%	8.2µM*	6.5µM*	-14%	?
COC(=O)[C@]12CCCCC=C1N(CCc1ccc(OC)c(OC)c1)C(=O)[C@H](CC(=O)N1CCN(C(=O)C3CC3)CC1)C2	14%	-26%	-24%	12%	-21
CCOC(=O)c1c(NC(=O)C(C)OC(=O)c2ccc(NC(=O)CC#N)cc2)sc2c1CCCC2 (stereo not given)	-5%	?	23µM*	-21%	-80*
Cc1ccc(-c2cc3nn(-c4ccccc4)c(N)c3c(=O)o2)cc1	?	21µM*	?	-11%	-56*
O=C(NC1CCCC1)c1ccc(CSc2nc3cccnc3n2Cc2cccc(F)c2)cc1	.	15µM*	?	.	.
C=CCOC(=O)COc1ccc2c3c(c(=O)oc2c1)CCCC3	1%	2%	-7%	6%	2
CCC1C(=O)NCCN1Cc1ccc2c(c1)CN(Cc1ccc3c(c1)OCCO3)CCO2 (stereo not given)	.	-28%	?	.	.
O=C(NC1CCCC1)c1ccc2c(=O)n(Cc3ccccc3)c(SCc3cccc(F)c3)nc2c1	.	?	-27%	.	.
COc1ccc2[nH]cc(CCNC(=O)Cn3cc(C)c(=O)[nH]c3=O)c2c1	5%	5%	1%	4%	24
Clc1ccc(-c2csc3ncnc(Sc4nnnn4-c4ccccc4)c23)cc1	.	2µM*	3.5µM*	.	.
CC(=O)N/N=C/c1ccc([N+](=O)[O-])o1	.	21µM*	?	.	.
c1ccc(CCNc2nc(-c3ccccn3)nc3ccccc23)cc1	-27%	2.9µM*	3.3µM*	?	-101*

High-throughput results deposited in PubChem BioAssay by National Center for Advancing Translational Sciences (NCATS).
